The panel holds about 83,000 compounds, 20% with a hit somewhere; the sample as a whole holds those more often.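 Percent growth is the endpoint: 0 to 100 indicates growth inhibition (40 means 60% inhibition), 0 means no net growth, and negative values indicate cell death.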 Active and inactive are the calls of the source. The calls were made as follows: active = growth percent below 10; inactive = the rest.

In the first experiment the test system is HT29 colon. Kind of experiment: NCI-60 one-dose screen, 48 h (100 = growth as untreated, 0 = no growth, -100 = all killed). As to conditions: 10 µM unless noted.
For the compound `CCC(C)(C)C(=O)O[C@H]1C[C@@H](C)C=C2C=C[C@H](C)[C@H](CC[C@@H]3C[C@@H](O)CC(=O)O3)[C@H]21`, the growth was 76.9% (inactive).
Same read-out and setting: under `O=C1C(=O)c2ccc(Br)cc2-c2cc(Br)ccc21` stands 105% (inactive); under `CCOC(=O)c1c(C)c(C(=O)OCC)n(C)c1C`, 88.5% (inactive); under `COc1ncc(-c2ccc3nccc(C#CCN4CCN(S(C)(=O)=O)CC4)c3c2)cc1NS(=O)(=O)c1ccc(F)cc1F`, 10.3% (inactive).
Take `COc1ccc2c3c(c(OCCCN(C)C)nc2c1)-c1ccc(Cl)cc1C3=O`: the growth was -80.8% (active).
Turning to `CC1=CC(=O)C(C(C)=Nc2ccccc2Cl)C(=O)O1` (stereo not drawn), the growth is 101% (inactive).
Same read-out and setting: under `C=C(C[C@](O)(C(=O)/C=C/c1ccc(Cl)cc1)C(=O)OC)c1ccccc1` stands 16.4% (inactive); under `Nc1ccc(C2=Nc3cccc4cccc(c34)S2)cc1`, 98.5% (inactive); under `COc1cc(C2CC(c3ccc(C)cc3)=NN2C(C)=O)ccc1Oc1ccnc2cc(Cl)ccc12` (stereo not drawn), 77.1% (inactive).
In the case of `CSc1ncc2ncn(C3OC(CO)C(O)C3O)c2n1` (stereo not drawn), the growth is 108% (inactive).
Still for that read-out and setting: under `COc1ccc2nc3cc(Cl)ccc3c(Nc3cc(C(C)C)c(O)cc3C)c2c1` stands 5.84% (active); under `O=C(Nc1ccc(Cl)cc1Cl)Nc1ccc(-c2cccnc2)cc1N1CCC(CO)CC1`, 28% (inactive).
Same read-out and setting: under `COc1ccc2c(c1)C(=O)c1c-2c(OCCCN(C)C)nc2cc(Br)ccc12` stands -19.7% (active).
Turning to `CC(O)c1nc2c(c(=O)n(C)c(=O)n2C)n1C` (stereo not drawn), the growth is 113% (inactive).
For the compound `COc1cc(Oc2cc(-c3cccnc3)ccc2NC(=O)Nc2ccc(F)cc2F)cc(OC)c1OC`, the growth is 105% (inactive).
As for `O=C(/C=C/c1ccccc1Cl)c1ccc(O)cc1`, the growth was 14.5% (inactive).
For `CN1CCN(Cc2ccc(NC(=O)c3[nH]ncc3Nc3ccnc4ccnn34)cc2)CC1`, the growth was 67% (inactive).
`Cc1cc(C(C)(C)c2cc(C)c(O)c(CN(C)C)c2)cc(CN(C)C)c1O`: the growth is 76.3% (inactive).
On the same count and under the same terms, next, `N#Cc1c(N)[nH]c(S)c1C#N`: 99.9% (inactive).

The next experiment relates to SNB-75 CNS. The description is as above. Conditions: 10 µM unless noted.
In the case of `c1cnc2ccc3ncccc3c2c1`, the growth was 89.5% (inactive).
Same read-out and setting: under `Clc1ccc2c(Nc3ccc4oc(NCCN5CCCC5)nc4c3)ccnc2c1` stands 79.8% (inactive); under `CCN(CC)CCCNCCCNc1cc(OC)cc2cccnc12`, 82.8% (inactive).
`CCCCCCCCCCCCNc1ncnc2[nH]ncc12`: the growth was 105% (inactive).
Still for that read-out and setting: under `O=C(CN1CCCCC1)Sc1nnc2sc3ccccc3n12` stands 74.6% (inactive); under `CC(=O)NC1(C(=O)O)CCCC1`, 102% (inactive).
With `CCCCCCCCCCCCCCCCN=C(CC(=O)O)C(=O)O`, the growth was 91.6% (inactive).
The same measure, in the same setting: under `c1ccc(N2CCN(c3nncc4ccccc34)CC2)nc1` stands 105% (inactive); under `O=c1[nH]c(Cl)nc2c1cnn2-c1ccccc1`, 82.9% (inactive); under `ClC1=C(Cl)C(Cl)=C(Cl)C1=C/C=C/c1ccccc1`, 19.8% (inactive).
For `CN(CC(=O)N(Cc1ccc(C2CCCCC2)cc1)c1ccc(C(=O)O)cc1)S(=O)(=O)c1c(F)c(F)c(F)c(F)c1F`, the growth is 68.6% (inactive).
The same measure, in the same setting: under `COc1ccc(CCN2CCCN3C2=Nc2ccccc2S3(=O)=O)cc1` stands 16.2% (inactive).
Consider `CCOC(=O)c1cc(-c2cccnc2)nc2c(Cl)cc(Cl)cc12`, for which the growth was 104% (inactive).
The same measure, in the same setting: under `CCC(C)(C)C(=O)O[C@H]1C[C@@H](C)C=C2C=C[C@H](C)[C@H](CC[C@@H]3C[C@@H](O)CC(=O)O3)[C@H]21` stands 13.7% (inactive); under `O=C1C(=O)c2ccc(Br)cc2-c2cc(Br)ccc21`, 84.2% (inactive); under `CCOC(=O)c1c(C)c(C(=O)OCC)n(C)c1C`, 83.6% (inactive).
`COc1ncc(-c2ccc3nccc(C#CCN4CCN(S(C)(=O)=O)CC4)c3c2)cc1NS(=O)(=O)c1ccc(F)cc1F`: the growth is -11.4% (active).
With `COc1ccc2c3c(c(OCCCN(C)C)nc2c1)-c1ccc(Cl)cc1C3=O`, the growth was 53% (inactive).
On the same count and under the same terms, next, `CC1=CC(=O)C(C(C)=Nc2ccccc2Cl)C(=O)O1` (stereo not drawn): 83.6% (inactive); `C=C(C[C@](O)(C(=O)/C=C/c1ccc(Cl)cc1)C(=O)OC)c1ccccc1`: 75.7% (inactive).
Still for that read-out and setting: next, `Nc1ccc(C2=Nc3cccc4cccc(c34)S2)cc1`: 71.4% (inactive); `CSc1ncc2ncn(C3OC(CO)C(O)C3O)c2n1` (stereo not drawn): 96% (inactive); `COc1ccc2nc3cc(Cl)ccc3c(Nc3cc(C(C)C)c(O)cc3C)c2c1`: 63.7% (inactive).
Regarding `O=C(Nc1ccc(Cl)cc1Cl)Nc1ccc(-c2cccnc2)cc1N1CCC(CO)CC1`, the growth was 39.4% (inactive).
